Test results taken from PubChem BioAssay (EPA / NIEHS).
Active and inactive are the calls of the source. How the source made its calls: active means hit-call score of the fitted dose curve at least 0.9, where 1 is the maximum; inactive means score below 0.9.

Key:
[1] = read-out: Thrombomodulin, THBD (gene 7056); assay: BSK_CASM3C_Thrombomodulin: BioMAP Diversity Plus: CASM3C Assay for Thrombomodulin Biomarker Activity (AID 2283051); conditions: primary human coronary artery smooth muscle cells; actives raise or lower the signal;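 further: thrombomodulin protein level measured by ELISA 24 h after dosing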
[2] = read-out: Tissue Factor, F3 (gene 2152); assay: BSK_CASM3C_TissueFactor: BioMAP Diversity Plus: CASM3C Assay for Tissue Factor Biomarker Activity (AID 2283052); conditions: primary human coronary artery smooth muscle cells; actives raise or lower the signal;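 further: cell surface tissue factor protein level read by ELISA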
[3] = read-out: Interferon-gamma inducible Protein 10 (IP10), CXCL10 (gene 3627); assay: BSK_hDFCGF_IP10: BioMAP Diversity Plus: hDFCGF Assay for Interferon-gamma inducible Protein 10 (IP10) Biomarker Activity (AID 2283053); conditions: primary human foreskin fibroblasts; actives raise or lower the signal
Procedure, shortened: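 ELISA quantification of IP-10 after a 24 h chemical exposure of human dermal foreskin fibroblast primary cultures. Both increases and decreases versus DMSO fitted.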

[4] = read-out: Urokinase-type plasminogen activator receptor (uPAR), PLAUR (gene 5329); assay: BSK_CASM3C_uPAR: BioMAP Diversity Plus: CASM3C Assay for Urokinase-type plasminogen activator receptor (uPAR) Biomarker Activity (AID 2283054); conditions: primary human coronary artery smooth muscle cells; actives raise or lower the signal;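 further: cell-surface uPAR protein level quantified by ELISA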
[5] = read-out: Vascular cell adhesion molecule 1 (VCAM1), VCAM1 (gene 7412); assay: BSK_CASM3C_VCAM1: BioMAP Diversity Plus: CASM3C Assay for Vascular cell adhesion molecule 1 (VCAM1) Biomarker Activity (AID 2283055); conditions: primary human coronary artery smooth muscle cells; actives raise or lower the signal;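 further: VCAM-1 protein level quantified by ELISA on the cells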
[6] = read-out: Collagen III, COL3A1 (gene 1281); assay: BSK_hDFCGF_CollagenIII: BioMAP Diversity Plus: hDFCGF Assay for Collagen III Biomarker Activity (AID 2283056); conditions: primary human foreskin fibroblasts; actives raise or lower the signal
Procedure, shortened: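 Human foreskin primary fibroblasts were exposed to test chemicals for 24 h, after which collagen III was quantified by ELISA. Activity was fitted bidirectionally against DMSO as negative control and baseline.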

[7] = read-out: Epidermal growth factor receptor (EGFR), EGFR (gene 1956); assay: BSK_hDFCGF_EGFR: BioMAP Diversity Plus: hDFCGF Assay for Epidermal growth factor receptor (EGFR) Biomarker Activity (AID 2283057); conditions: primary human foreskin fibroblasts; actives raise or lower the signal
Procedure, shortened: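 EGFR levels by ELISA in human dermal fibroblast cultures, 24 h post-treatment, fitted bidirectionally versus DMSO. Parallel wells stained with sulforhodamine B to detect overt cytotoxicity.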

[8] = read-out: Interleukin-8 (IL8), CXCL8 (gene 3576); assay: BSK_hDFCGF_IL8: BioMAP Diversity Plus: hDFCGF Assay for Interleukin-8 (IL8) Biomarker Activity (AID 2283058); conditions: primary human foreskin fibroblasts; actives raise or lower the signal
Procedure, shortened: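 hDFCGF human dermal fibroblasts; 24 h chemical exposure; IL-8 by ELISA; bidirectional curve fit vs DMSO baseline; gain or loss of signal scored.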

[9] = BSK_hDFCGF_Proliferation: Cell Proliferation Assessment in the BioMAP Diversity Plus: hDFCGF Assay (AID 2283059); conditions: primary human foreskin fibroblasts;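 further: curves fitted for both rise and fall of signal versus DMSO baseline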
Procedure, shortened: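 Sub-confluent human foreskin fibroblast cultures receive test chemical […]. Relative cell number is quantified by sulforhodamine B staining (0.1%, after 10% TCA fixation) at 560 nm, with bidirectional fitting referenced to DMSO.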

[10] = read-out: Macrophage colony-stimulating factor (MCSF), CSF1 (gene 1435); assay: BSK_hDFCGF_MCSF: BioMAP Diversity Plus: hDFCGF Assay for Macrophage colony-stimulating factor (MCSF) Biomarker Activity (AID 2283060); conditions: primary human foreskin fibroblasts; actives raise or lower the signal
Procedure, shortened: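 Human foreskin primary fibroblasts were treated with test chemical for 24 h, and M-CSF was then measured by ELISA. Data were fitted bidirectionally against DMSO as the negative control and activity baseline.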

[11] = BSK_hDFCGF_SRB: Viability Assessment in the BioMAP Diversity Plus: hDFCGF Assay (AID 2283061); conditions: primary human foreskin fibroblasts;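 further: cells exposed to compound for 24 h before the read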
Procedure, shortened: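 Human foreskin primary fibroblasts were treated with compound and assessed 24 h after dosing. Total protein was measured by sulforhodamine B staining (0.1% SRB after 10% TCA fixation, 560 nm read) as a cytotoxicity marker, with bidirectional fitting against DMSO baseline.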

[12] = read-out: TIMP metallopeptidase inhibitor 1 (TIMP1), TIMP1 (gene 7076); assay: BSK_hDFCGF_TIMP1: BioMAP Diversity Plus: hDFCGF Assay for TIMP metallopeptidase inhibitor 1 (TIMP1) Biomarker Activity (AID 2283062); conditions: primary human foreskin fibroblasts; actives raise or lower the signal
Procedure, shortened: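 Primary human foreskin fibroblasts in the hDFCGF system were dosed with compound for 24 h, then TIMP-1 was measured by ELISA. Activity was fitted bidirectionally relative to DMSO control; parallel SRB staining assessed cytotoxicity.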

[13] = read-out: Monokine induced gamma interferon (MIG), CXCL9 (gene 4283); assay: BSK_hDFCGF_MIG: BioMAP Diversity Plus: hDFCGF Assay for Monokine induced gamma interferon (MIG) Biomarker Activity (AID 2283063); conditions: primary human foreskin fibroblasts; actives raise or lower the signal
Procedure, shortened: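 ELISA read-out of MIG from primary human dermal fibroblasts 24 h post-dosing. Gain or loss of signal fitted bidirectionally, DMSO as baseline.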

[14] = read-out: Matrix Metallopeptidase 1 (MMP1), MMP1 (gene 4312); assay: BSK_hDFCGF_MMP1: BioMAP Diversity Plus: hDFCGF Assay for Matrix Metallopeptidase 1 (MMP1) Biomarker Activity (AID 2283064); conditions: primary human foreskin fibroblasts; actives raise or lower the signal
Procedure, shortened: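 Human foreskin fibroblasts exposed to chemical for 24 h; MMP1 detected by ELISA, with DMSO as baseline for bidirectional fitting.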

[15] = read-out: Vascular cell adhesion molecule 1 (VCAM1), VCAM1 (gene 7412); assay: BSK_hDFCGF_VCAM1: BioMAP Diversity Plus: hDFCGF Assay for Vascular cell adhesion molecule 1 (VCAM1) Biomarker Activity (AID 2283065); conditions: primary human foreskin fibroblasts; actives raise or lower the signal;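 on AC50: VCAM-1 protein level quantified by ELISA after 24 h chemical exposure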
Procedure, shortened: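 Primary human foreskin fibroblasts (hDFCGF system) were dosed with chemical and VCAM-1 was measured by ELISA 24 h later. Bidirectional curve fitting used DMSO as negative control and activity baseline.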

[16] = read-out: Plasminogen activator inhibitor-1 (PAI1), SERPINE1 (gene 5054); assay: BSK_hDFCGF_PAI1: BioMAP Diversity Plus: hDFCGF Assay for Plasminogen activator inhibitor-1 (PAI1) Biomarker Activity (AID 2283066); conditions: primary human foreskin fibroblasts; actives raise or lower the signal
Procedure, shortened: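 PAI-1 levels in human dermal foreskin fibroblasts were quantified by ELISA 24 h after dosing, with gain or loss analysed against DMSO. Overt cytotoxicity was checked by sulforhodamine B total-protein staining in parallel cultures.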

[17] = read-out: Intercellular Adhesion Molecule 1 (ICAM1), ICAM1 (gene 3383); assay: BSK_KF3CT_ICAM1: BioMAP Diversity Plus: KF3CT Assay for Intercellular Adhesion Molecule 1 (ICAM1) Biomarker Activity (AID 2283067); conditions: primary human keratinocytes with fibroblasts; actives raise or lower the signal
Procedure, shortened: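 Human keratinocyte plus foreskin fibroblast primary co-culture was exposed to chemical for 24 h. ICAM-1 was then quantified by ELISA, and the data were fit bidirectionally against DMSO as the negative control and baseline.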

[18] = read-out: Interferon-gamma inducible Protein 10 (IP10), CXCL10 (gene 3627); assay: BSK_KF3CT_IP10: BioMAP Diversity Plus: KF3CT Assay for Interferon-gamma inducible Protein 10 (IP10) Biomarker Activity (AID 2283068); conditions: primary human keratinocytes with fibroblasts; actives raise or lower the signal
Procedure, shortened: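 ELISA read-out of IP-10 after 24 h chemical dosing of human skin primary co-culture (keratinocytes, foreskin fibroblasts). Gain or loss of signal relative to DMSO, bidirectional curve fit.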

[19] = BSK_KF3CT_SRB: Viability Assessment in the BioMAP Diversity Plus: KF3CT Assay (AID 2283069); conditions: primary human keratinocytes with fibroblasts;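 further: fitted for both signal gain and loss against DMSO baseline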
Procedure, shortened: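 Overt cytotoxicity is assessed as total protein by sulforhodamine B staining in parallel human skin co-cultures at 24 h after dosing. DMSO serves as negative control and baseline.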

[20] = read-out: Interleukin-1 alpha (IL1a), IL1A (gene 3552); assay: BSK_KF3CT_IL1a: BioMAP Diversity Plus: KF3CT Assay for Interleukin-1 alpha (IL1a) Biomarker Activity (AID 2283070); conditions: primary human keratinocytes with fibroblasts; actives raise or lower the signal
Procedure, shortened: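 Readout is IL-1a level by ELISA, compared bidirectionally with DMSO as baseline. Cells: human keratinocytes co-cultured with foreskin fibroblasts, harvested 24 h post-dose.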

Measured: AC50

Oc1cccc2cccnc12
inactive: [2] | [4] | [5] | [8]
active: [1] 4.74 µM | [3] 0.206 µM | [6] 3.47 µM | [7] 0.275 µM | [9] 0.852 µM | [10] 0.301 µM | [11] 0.564 µM | [12] 0.201 µM | [13] 0.169 µM | [14] 0.927 µM | [15] 1.03 µM | [16] 0.331 µM | [17] 2.14 µM | [18] 2.55 µM | [19] 2.78 µM | [20] 2.13 µM

CC(C)(c1ccccc1)c1ccc(O)c(C(C)(C)c2ccccc2)c1
active: [1] 34.3 µM | [2] 16.4 µM | [3] 3.52 µM | [4] 29.4 µM | [5] 29.3 µM | [6] 2.94 µM | [7] 3.45 µM | [8] 5.4 µM | [9] 2.82 µM | [10] 3.63 µM | [11] 3.57 µM | [12] 4.07 µM | [13] 4.86 µM | [14] 4.05 µM | [15] 2.79 µM | [16] 3.74 µM | [17] 3.68 µM | [18] 3.1 µM | [19] 2.33 µM | [20] 4.02 µM

CCC(=O)C(CC(C)N(C)C)(c1ccccc1)c1ccccc1 (stereo not drawn)
inactive: [1] | [2] | [3] | [4] | [5] | [6] | [7] | [8] | [9] | [10] | [11] | [12] | [13] | [14] | [15] | [16] | [17] | [18] | [19] | [20]

CCOC(=O)/C=C(C)/C=C/C[C@@H](C)CCCC(C)C
inactive: [7] | [8]
active: [1] 35.8 µM | [2] 20 µM | [3] 31.4 µM | [4] 30.9 µM | [5] 20 µM | [6] 8.64 µM | [9] 9.55 µM | [10] 20 µM | [11] 25.1 µM | [12] 26.6 µM | [13] 33.2 µM | [14] 32.4 µM | [15] 20.7 µM | [17] 34.5 µM | [18] 33.4 µM | [19] 33.8 µM | [20] 26.3 µM

CC(=O)C(Cl)C(=O)N(C)C (stereo not drawn)
inactive: [1] | [3] | [4] | [7] | [8] | [11] | [12] | [13] | [14] | [15] | [16] | [17] | [18] | [19]
active: [2] 7.43 µM | [5] 12 µM | [6] 13.8 µM | [9] 26 µM | [20] 13.9 µM

ClC1=C(Cl)[C@]2(Cl)[C@H]3[C@H]([C@H]4C=C[C@H]3C4)[C@@]1(Cl)C2(Cl)Cl
inactive: [1] | [3] | [4] | [5] | [7] | [8] | [11] | [12] | [13] | [14] | [17] | [18] | [19] | [20]
active: [2] 0.266 µM | [6] 4.4 µM | [9] 8.76 µM | [10] 0.492 µM | [15] 6.26 µM | [16] 1.16 µM

O=[N+]([O-])c1ccc(O)c([N+](=O)[O-])c1
inactive: [1] | [2] | [3] | [4] | [5] | [6] | [7] | [8] | [9] | [10] | [11] | [12] | [13] | [14] | [15] | [16] | [17] | [18] | [19] | [20]

COC[C@H](C)N(C(=O)CCl)c1c(C)csc1C
inactive: [1] | [2] | [3] | [4] | [5] | [6] | [7] | [8] | [9] | [10] | [11] | [12] | [13] | [14] | [15] | [16] | [17] | [18] | [19] | [20]

Cn1sc(Cl)cc1=O
inactive: [1] | [2] | [4] | [18] | [19] | [20]
active: [3] 28.2 µM | [5] 20 µM | [6] 33.6 µM | [7] 33.6 µM | [8] 37.9 µM | [9] 1.77 µM | [10] 25.6 µM | [11] 30.5 µM | [12] 29.8 µM | [13] 27.9 µM | [14] 32.8 µM | [15] 23.4 µM | [16] 35.2 µM | [17] 20 µM

COP(=S)(OC)Oc1c(Cl)cc(C)cc1Cl
inactive: [1] | [3] | [4] | [5] | [7] | [8] | [9] | [10] | [11] | [12] | [13] | [14] | [16] | [17] | [18] | [19] | [20]
active: [2] 5.88 µM | [6] 13.2 µM | [15] 20 µM
